Molecules are shown by their SMILES.

Inhibition data for 40 compounds are collected here from ChEMBL document CHEMBL1157539, “Thousands of chemical starting points for antimalarial lead identification” (Nature, 2010).

The first experiment has as its system Plasmodium falciparum. The experiment is described as follows: GSK_TCMDC: Inhibition of Plasmodium falciparum 3D7 in whole red blood cells, using parasite LDH activity as an index of growth. Test compounds present at 2uM. The experiment is classed as functional.
For the compound `Cc1cc2ccc(/C=C/C(=O)NC3CCC(CCN4CCc5ccc(C#N)cc5CC4)CC3)cc2[nH]1.Cl` (stereo not drawn), the Inhibition is on record as 84%.

The compound `CCCN1CCC=C(c2cccc(Nc3nccc(Nc4cc(OC)ccc4C)n3)c2)C1.Cl` returned an Inhibition of 88%. `CC(C)N1CCN(C(=O)c2ccc(CNCCCN3CCN(c4cccc(Cl)c4Cl)CC3)o2)CC1.Cl` registered an Inhibition of 98%. Take `CC(C)CNCc1cccc(-c2cccc(CNc3ccc4ncccc4c3)c2)c1.O=C(O)C(F)(F)F`: the Inhibition amounted to 92%. Take `CCC(C)OC(=O)C1=C(C)NC2=C(C(=O)CC(c3ccc(OC)c(OC)c3)C2)C1c1cccc(O)c1` (stereo not drawn): the Inhibition is given as 100%. As for `CCCCn1c(C(C)Oc2ccc(Cl)cc2Cl)nc2cc(S(N)(=O)=O)ccc21` (stereo not drawn), the Inhibition is given as 94%. Still for that read-out and setting: with `Cc1cccc2nc(-c3ccc(-c4cccc(C(=O)NCCN5CCCC5)c4)s3)[nH]c12` the figure was 94%. `COc1ccccc1-n1ccnc1SCC(=O)Nc1cc(C(F)(F)F)ccc1Cl`: the Inhibition stood at 97%. The compound `COc1ccc(-c2ccc(CNC3Cc4ccccc4C3)cc2)cc1S(=O)(=O)NCCN1CCCC1.O=C(O)C(F)(F)F` had an Inhibition of 100%. `Cc1cccc2nc(-c3ccc(-c4ccc(CN5CCN(CCC#N)CC5)cc4)cc3)[nH]c12.O=C(O)C(F)(F)F` showed an Inhibition of 91%. On the same count and under the same terms, with `CCCCCCCN1CCC(CC(=O)Nc2ccnc3ccc(OC)cc23)C(CC)C1` (stereo not drawn) the figure was 100%. Compound `COc1ccc2c(c1)CC(C)(C)NC2CCCCCCCCC1NC(C)(C)Cc2cc(OC)ccc21.O=C(O)C(=O)O` (stereo not drawn) yielded an Inhibition of 98%. On the same count and under the same terms, with `Cl.O=C(Oc1ccc(C2CNCCc3c2cc(OC(=O)c2ccc(O)cc2)c(OC(=O)c2ccc(O)cc2)c3Cl)cc1)c1ccc(O)cc1` (stereo not drawn) the figure was 90%; with `COc1ccc(NC(=O)Nc2ccc(-c3ccncc3)c(C(F)(F)F)c2)cc1N1CCN(C)CC1`, 100%; with `CS(=O)(=O)O.FC(F)(F)COc1ccc2ccccc2c1CCNCCCCNCCc1c(OCC(F)(F)F)ccc2ccccc12`, 100%.

`Cc1cccc2nc(-c3cccc(-c4cccc(NC(=O)c5cccnc5)c4)c3)[nH]c12` registered an Inhibition of 100%.

The compound `O=C(NC1CCCCC1)N(Cc1cccc(-c2cccc(CNC3CCCC3)c2)c1)C1CCN(Cc2ccccc2)CC1.O=C(O)C(F)(F)F` displayed an Inhibition of 96%.

As to `CN(CCN)Cc1cccc(-c2cccc(-c3nc4cc(F)ccc4[nH]3)c2)c1.O=C(O)C(F)(F)F`, the Inhibition was 95%. In turn, `CN(C)CCN(C)Cc1ccc(-c2ccc(NC(=O)c3ccc(Cl)cc3)cc2)cc1.O=C(O)C(F)(F)F` came in with an Inhibition of 91%. For the compound `COc1cc(C(=O)Nc2cccc(-c3cn4ccc(C)cc4n3)c2)cc(OC)c1OC`, the Inhibition came to 97%. `COc1cc(NC(=O)N2CCOC(CCN3CCC4(CCc5ccccc54)CC3)(c3ccc(Cl)c(Cl)c3)C2)cc(OC)c1OC` (stereo not drawn) yielded an Inhibition of 94%. Regarding `CC(C)c1ccc(CN(C)CCCCNC(=O)c2ccc(NC(=O)c3ccc(Cl)cc3)cc2)cc1`, the Inhibition was 92%. Still for that read-out and setting: under `COc1ccc(C=NN=c2c3ccccc3[nH]c3ccccc23)c2ccccc12` stands 82%.

The compound `Cc1[nH]c(C)c(-c2ccc(-c3ccc(OC(F)(F)F)cc3)cc2)c(=O)c1Cl` yielded an Inhibition of 98%. Consider `O=C(NCC1CCC(CNCCCc2ccccc2)CC1)Nc1ccc(Cl)c(Cl)c1` (stereo not drawn), for which the Inhibition came to 99%. Same read-out and setting: with `Nc1cc(-c2ccc(-c3cccs3)s2)nc2ccccc12` the figure was 100%; with `Cc1ccc(NC(=O)C2CCC2)cc1-c1ccc(C(=O)NCC2CC2)cc1`, 98%. Same read-out and setting: with `Cc1cccc2nc(-c3ccc(-c4ccc(CN5CCN(C6CCN(C)CC6)CC5)cc4)cc3)[nH]c12.O=C(O)C(F)(F)F` the figure was 100%.

A further experiment concerns Plasmodium falciparum. Description: GSK_TCMDC: Inhibition of Plasmodium falciparum Dd2 in whole red blood cells, using parasite LDH activity as an index of growth. Test compounds present at 2uM. It counts as functional.
The compound `Cc1ccc(/C=C/C(=O)NCCCCCN2CCCN(C(=O)Nc3ccc(Cl)c(Cl)c3)CC2)cc1` registered an Inhibition of 1%.

For the compound `COc1ccc([N+](=O)[O-])cc1N(Cc1ccccc1-c1ccccc1)S(=O)(=O)c1ccc(C(F)(F)F)cc1[N+](=O)[O-]`, the Inhibition is on record as 92%.

Regarding `Cc1noc(C)c1-c1cccc(CNCc2ccc(-c3cccc(-c4nc5cc(C(F)(F)F)ccc5[nH]4)c3)cc2)c1.O=C(O)C(F)(F)F`, the Inhibition is given as 97%. The compound `CCN(CC)CCCN1CCN(C(=O)c2cccc(-c3noc(C(F)(F)F)n3)c2)CC1` registered an Inhibition of 74%. On the same count and under the same terms, under `COc1cc(C=Cc2ccc3ccccc3n2)cc(Br)c1OCC(=O)N(C)C` stands 87%; under `Cc1cc2nc(N=C3NC4(c5ccccn5)NC(=Nc5nc6cc(C)c(C)cc6[nH]5)NC4(c4ccccn4)N3)[nH]c2cc1C.O=C(O)C(F)(F)F` (stereo not drawn), 62%; under `CN(CCNCc1ccc(-c2cccc(-c3nc4ccccc4[nH]3)c2)cc1)S(C)(=O)=O.O=C(O)C(F)(F)F`, 29%.

`CN(CC1CCC(NC(=O)/C=C/c2ccc(Cl)c(Cl)c2)CC1)C1CCC(c2c[nH]c3ccccc23)CC1` (stereo not drawn) yielded an Inhibition of 53%. Consider `COc1ccc2ccccc2c1CON1C(=N)N=C(N)NC1(C)C.Cl`, for which the Inhibition was found to be 5%.

For `O=C(NC1CC1c1ccccc1)N(CCCn1ccnc1)Cc1csc(-c2ccc(CNCc3ccccc3)cc2)n1.O=C(O)C(F)(F)F` (stereo not drawn), the Inhibition turned out to be 20%.

`CC(Oc1cc(-n2cnc3ccc(NC(=O)CCN4CCCCC4)cc32)sc1C(N)=O)c1ccccc1Cl` (stereo not drawn) displayed an Inhibition of 98%.

Compound `COc1ccc(NC(=O)Nc2ccc(-c3cccc(-c4nc5ccccc5[nH]4)c3)cc2)cc1` had an Inhibition of 41%.

Compound `Cc1cc2ccc(/C=C/C(=O)NC3CCC(CCN4CCc5ccc(C#N)cc5CC4)CC3)cc2[nH]1.Cl` (stereo not drawn) returned an Inhibition of 56%. On the same count and under the same terms, under `CCCN1CCC=C(c2cccc(Nc3nccc(Nc4cc(OC)ccc4C)n3)c2)C1.Cl` stands 35%; under `CC(C)N1CCN(C(=O)c2ccc(CNCCCN3CCN(c4cccc(Cl)c4Cl)CC3)o2)CC1.Cl`, 36%; under `CC(C)CNCc1cccc(-c2cccc(CNc3ccc4ncccc4c3)c2)c1.O=C(O)C(F)(F)F`, 28%. Same read-out and setting: with `CCC(C)OC(=O)C1=C(C)NC2=C(C(=O)CC(c3ccc(OC)c(OC)c3)C2)C1c1cccc(O)c1` (stereo not drawn) the figure was 98%; with `CCCCn1c(C(C)Oc2ccc(Cl)cc2Cl)nc2cc(S(N)(=O)=O)ccc21` (stereo not drawn), 45%. The compound `Cc1cccc2nc(-c3ccc(-c4cccc(C(=O)NCCN5CCCC5)c4)s3)[nH]c12` returned an Inhibition of 2%. The compound `COc1ccccc1-n1ccnc1SCC(=O)Nc1cc(C(F)(F)F)ccc1Cl` yielded an Inhibition of 97%. Still for that read-out and setting: with `COc1ccc(-c2ccc(CNC3Cc4ccccc4C3)cc2)cc1S(=O)(=O)NCCN1CCCC1.O=C(O)C(F)(F)F` the figure was 99%; with `Cc1cccc2nc(-c3ccc(-c4ccc(CN5CCN(CCC#N)CC5)cc4)cc3)[nH]c12.O=C(O)C(F)(F)F`, 27%; with `CCCCCCCN1CCC(CC(=O)Nc2ccnc3ccc(OC)cc23)C(CC)C1` (stereo not drawn), 75%. Still for that read-out and setting: under `COc1ccc2c(c1)CC(C)(C)NC2CCCCCCCCC1NC(C)(C)Cc2cc(OC)ccc21.O=C(O)C(=O)O` (stereo not drawn) stands 62%; under `Cl.O=C(Oc1ccc(C2CNCCc3c2cc(OC(=O)c2ccc(O)cc2)c(OC(=O)c2ccc(O)cc2)c3Cl)cc1)c1ccc(O)cc1` (stereo not drawn), 60%; under `COc1ccc(NC(=O)Nc2ccc(-c3ccncc3)c(C(F)(F)F)c2)cc1N1CCN(C)CC1`, 62%. `CS(=O)(=O)O.FC(F)(F)COc1ccc2ccccc2c1CCNCCCCNCCc1c(OCC(F)(F)F)ccc2ccccc12` came in with an Inhibition of 53%. Turning to `Cc1cccc2nc(-c3cccc(-c4cccc(NC(=O)c5cccnc5)c4)c3)[nH]c12`, the Inhibition was 56%. `O=C(NC1CCCCC1)N(Cc1cccc(-c2cccc(CNC3CCCC3)c2)c1)C1CCN(Cc2ccccc2)CC1.O=C(O)C(F)(F)F` showed an Inhibition of 90%. `CN(CCN)Cc1cccc(-c2cccc(-c3nc4cc(F)ccc4[nH]3)c2)c1.O=C(O)C(F)(F)F` came in with an Inhibition of 19%. For `CN(C)CCN(C)Cc1ccc(-c2ccc(NC(=O)c3ccc(Cl)cc3)cc2)cc1.O=C(O)C(F)(F)F`, the Inhibition worked out at 19%. Still for that read-out and setting: under `COc1cc(C(=O)Nc2cccc(-c3cn4ccc(C)cc4n3)c2)cc(OC)c1OC` stands 83%; under `COc1cc(NC(=O)N2CCOC(CCN3CCC4(CCc5ccccc54)CC3)(c3ccc(Cl)c(Cl)c3)C2)cc(OC)c1OC` (stereo not drawn), 67%.

`CC(C)c1ccc(CN(C)CCCCNC(=O)c2ccc(NC(=O)c3ccc(Cl)cc3)cc2)cc1` returned an Inhibition of 0%. The same measure, in the same setting: with `COc1ccc(C=NN=c2c3ccccc3[nH]c3ccccc23)c2ccccc12` the figure was 23%; with `Cc1[nH]c(C)c(-c2ccc(-c3ccc(OC(F)(F)F)cc3)cc2)c(=O)c1Cl`, 97%. Same read-out and setting: under `O=C(NCC1CCC(CNCCCc2ccccc2)CC1)Nc1ccc(Cl)c(Cl)c1` (stereo not drawn) stands 2%; under `Nc1cc(-c2ccc(-c3cccs3)s2)nc2ccccc12`, 50%. As for `Cc1ccc(NC(=O)C2CCC2)cc1-c1ccc(C(=O)NCC2CC2)cc1`, the Inhibition is 3%. Same read-out and setting: with `Cc1cccc2nc(-c3ccc(-c4ccc(CN5CCN(C6CCN(C)CC6)CC5)cc4)cc3)[nH]c12.O=C(O)C(F)(F)F` the figure was 100%.

For orientation: Inhibition means the share of the control response that was lost under treatment. A high value points to strong suppression.
